According to PubChem BioAssay (Tox21):
Values without a mark were called inactive. Inconclusive results are not listed. Entries that show only a call come without a potency. Calls of active or inactive are those of the source. Unless noted, the call rests on the fitted dose curve; in most records, active means well fitted curve in the direction sought with a large enough effect in the repeat runs; inconclusive means weak or mixed curves; inactive means no such curve, though single readings can be large; an effect the other way counts as inactive or inconclusive.

Key:
[1] = A CellTox Green Cytotoxicity Assay to monitor cytotoxicity in HepG2 cells - 0 hour (AID 1224882); further: nearly all actives have a fitted effect of over 35% in size
Outline: (§1)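 HepG2 cells, 600/well, preincubated 5 h with CellTox Green dye, then exposed to Tox21 compounds in DMSO at 37 C for up to 40 h. Dead-cell DNA fluorescence read at the indicated time point.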

[2] = A CellTox Green Cytotoxicity Assay to monitor cytotoxicity in HEK293 cells - 8 hour (AID 1224884); further: nearly all actives have a fitted effect of over 35% in size
Outline: (§2)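 HEK293 cells, 600/well, were preincubated 5 hours and then exposed to compounds at 37 C for up to 40 hours. A cell-impermeant cyanine dye staining dead-cell DNA was read by fluorescence at 0, 8, 16, 24, 32 and 40 h time points.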

[3] = qHTS RealTime-Glo MT Cell Viability Assay in HepG2 cells - 16 hour (AID 1224885); further: nearly all actives have a fitted effect of over 50% in size
Outline: (§3)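 qHTS, HepG2, 600 cells/well, RealTime-Glo (NanoLuc + prosubstrate) added with cells; 5 h preincubation; DMSO compound addition; 37 C; luminescence at 0/8/16/24/32/40 h.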

[4] = qHTS RealTime-Glo MT Cell Viability Assay in HEK293 cells - 24 hour (AID 1224886); further: top concentration of the series differs between compounds; nearly all actives have a fitted effect of over 50% in size
Outline: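 Assay medium contained NanoLuc luciferase plus cell-permeant prosubstrate, added with HEK293 cells at 600 cells/well. After 5 h at 37 C/5% CO2 compounds were added; plates stayed at 37 C for 40 h with serial luminescence reads.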

[5] = qHTS RealTime-Glo MT Cell Viability Assay in HEK293 cells - 8 hour (AID 1224887); further: top concentration of the series differs between compounds; nearly all actives have a fitted effect of over 50% in size
Outline: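 600 cells/well were plated with the nonlytic NanoLuc/prosubstrate reagent, pre-incubated 5 h, then given 23 nL of compound in DMSO. Incubation at 37 C for 40 h, with luminescence from viable-cell-reduced substrate read repeatedly from 0 h.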

[6] = A CellTox Green Cytotoxicity Assay to monitor cytotoxicity in HEK293 cells - 16 hour (AID 1224888); further: nearly all actives have a fitted effect of over 35% in size
Outline: as §2

[7] = qHTS RealTime-Glo MT Cell Viability Assay in HepG2 cells - 0 hour (AID 1224889); further: nearly all actives have a fitted effect of over 50% in size
Outline: as §3

[8] = A CellTox Green Cytotoxicity Assay to monitor cytotoxicity in HepG2 cells - 8 hour (AID 1224890); further: nearly all actives have a fitted effect of over 45% in size
Outline: as §1

[9] = qHTS assay to identify small molecule antagonists of the estrogen receptor alpha (ER-alpha) signaling pathway using the BG1 cell line in the presence of 0.1 nM 17-beta-estradiol - cell viability counter screen (AID 1259241); further: nearly all actives have a fitted effect of over 40% in size
Outline: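 Measures cytotoxicity alongside the ER-alpha antagonist readout: VM7Luc4E2 cells, charcoal-stripped serum, 0.1 nM 17beta-estradiol final, 22 hr compound incubation at 37C, CellTiter-Fluor fluorescence.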

[10] = qHTS assay to identify small molecule antagonists of the androgen receptor (AR) signaling pathway using the MDA cell line in the presence of 0.5 nM R1881 - cell viability counter screen (AID 1259242); further: nearly all actives have a fitted effect of over 45% in size
Outline: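 MDA-kb2 cells (MMTV-luciferase, AR/GR responsive) were treated with compounds plus 0.5 nM R1881 (final) for 16 hr at 37C, 0% CO2. Viability was then read in the same wells as live-cell protease fluorescence (CellTiter-Fluor, 30 min).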

[11] = qHTS assay to identify small molecule HDAC inhibitors (AID 1259364); further: top concentration of the series differs between compounds; nearly all actives have a fitted effect of over 45% in size
Outline: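 Wild-type HCT-116 cells, plated overnight at 37 C, exposed to compounds 2 hr at 37 C; luminogenic HDAC-Glo substrate then added 30 min at room temperature. Luminescence reports relative endogenous class I/II HDAC activity.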

[12] = qHTS assay to identify small molecule HDAC inhibitors - cell viability counter screen (AID 1259365)
Outline: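 Following a 2hr exposure of overnight-plated wild-type HCT-116 cells to DMSO-delivered compounds, CellTiter-Glo was added and luminescence recorded after 30min at room temperature.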

[13] = qHTS assay to identify small molecule antagonists of the sonic hedgehog signaling (Shh) pathway - cell viability counter screen (AID 1259367); further: nearly all actives have a fitted effect of over 55% in size
Outline: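 After a 4 hr settling period, 3T3 Gli1-Luc cells were treated with DMSO-dissolved chemicals and conditioned medium, kept 24 hr at 37C in 5% CO2, and assayed for viability by CellTiter-Fluor fluorescence following 1 hr reagent incubation.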

[14] = qHTS assay to identify small molecule agonists of the sonic hedgehog signaling (Shh) pathway (AID 1259368; calls by dose curve;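 further: NIH/3T3-derived 3T3Gli1-Luc cells carrying a stable Gli1-driven firefly luciferase reporter; series mostly up to about 92 µM; nearly all actives have a fitted effect of over 15% in size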)
Outline: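 NIH/3T3-derived 3T3Gli1-Luc cells with stably integrated Gli1-driven firefly luciferase, 2,000 cells/well, compounds added after 4 hr. Incubated 24 hr at 37C, 5% CO2; luminescence read after 30 min with luciferase reagent at room temperature.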

[15] = target: Androgen receptor (Homo sapiens) (UniProt P10275); test: qHTS assay to identify small molecule antagonists of the androgen receptor (AR) signaling pathway using the MDA cell line in the presence of 0.5 nM R1881 (AID 1259243); further: nearly all actives have a fitted effect of over 50% in size
Sequence of Androgen receptor (Homo sapiens) (P10275 whole entry, looked up): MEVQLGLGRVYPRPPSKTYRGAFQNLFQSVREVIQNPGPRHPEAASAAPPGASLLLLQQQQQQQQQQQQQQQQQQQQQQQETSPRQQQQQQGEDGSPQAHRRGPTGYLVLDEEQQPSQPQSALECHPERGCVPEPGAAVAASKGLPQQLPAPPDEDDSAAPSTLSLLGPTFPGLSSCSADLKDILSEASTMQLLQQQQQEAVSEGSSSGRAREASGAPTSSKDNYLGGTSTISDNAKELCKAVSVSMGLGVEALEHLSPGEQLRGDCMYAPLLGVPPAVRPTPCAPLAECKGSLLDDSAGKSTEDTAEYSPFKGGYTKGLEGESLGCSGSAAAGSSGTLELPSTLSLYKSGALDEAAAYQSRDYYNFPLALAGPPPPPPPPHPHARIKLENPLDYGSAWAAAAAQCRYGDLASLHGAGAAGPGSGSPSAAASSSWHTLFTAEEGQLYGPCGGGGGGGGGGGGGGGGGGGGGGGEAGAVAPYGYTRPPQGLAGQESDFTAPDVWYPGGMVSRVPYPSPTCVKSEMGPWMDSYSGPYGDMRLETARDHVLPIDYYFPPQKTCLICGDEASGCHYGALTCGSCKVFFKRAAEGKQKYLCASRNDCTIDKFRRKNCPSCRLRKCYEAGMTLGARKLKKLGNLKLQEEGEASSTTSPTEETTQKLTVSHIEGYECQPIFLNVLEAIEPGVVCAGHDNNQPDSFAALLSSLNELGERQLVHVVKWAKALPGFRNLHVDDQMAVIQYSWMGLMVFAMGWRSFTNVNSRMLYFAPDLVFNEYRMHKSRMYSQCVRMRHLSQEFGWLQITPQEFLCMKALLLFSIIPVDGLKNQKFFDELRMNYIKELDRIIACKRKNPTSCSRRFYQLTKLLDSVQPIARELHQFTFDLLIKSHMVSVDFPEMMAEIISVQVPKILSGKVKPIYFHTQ
Outline: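 MDA-kb2 cells (MMTV-luciferase, responsive to AR and GR) at 3,000/well, rested 5 h at 37C, 0% CO2, then given compounds plus 0.5 nM R1881 (final) for 16 hr. Luciferase read with ONE-Glo after 30 min at room temperature.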

[16] = target: Estrogen receptor (Homo sapiens) (UniProt P03372); test: qHTS assay to identify small molecule antagonists of the estrogen receptor alpha (ER-alpha) signaling pathway using the BG1 cell line in the presence of 0.1 nM 17-beta-estradiol (AID 1259244); further: nearly all actives have a fitted effect of over 50% in size
Sequence of Estrogen receptor (Homo sapiens) (P03372 whole entry, looked up): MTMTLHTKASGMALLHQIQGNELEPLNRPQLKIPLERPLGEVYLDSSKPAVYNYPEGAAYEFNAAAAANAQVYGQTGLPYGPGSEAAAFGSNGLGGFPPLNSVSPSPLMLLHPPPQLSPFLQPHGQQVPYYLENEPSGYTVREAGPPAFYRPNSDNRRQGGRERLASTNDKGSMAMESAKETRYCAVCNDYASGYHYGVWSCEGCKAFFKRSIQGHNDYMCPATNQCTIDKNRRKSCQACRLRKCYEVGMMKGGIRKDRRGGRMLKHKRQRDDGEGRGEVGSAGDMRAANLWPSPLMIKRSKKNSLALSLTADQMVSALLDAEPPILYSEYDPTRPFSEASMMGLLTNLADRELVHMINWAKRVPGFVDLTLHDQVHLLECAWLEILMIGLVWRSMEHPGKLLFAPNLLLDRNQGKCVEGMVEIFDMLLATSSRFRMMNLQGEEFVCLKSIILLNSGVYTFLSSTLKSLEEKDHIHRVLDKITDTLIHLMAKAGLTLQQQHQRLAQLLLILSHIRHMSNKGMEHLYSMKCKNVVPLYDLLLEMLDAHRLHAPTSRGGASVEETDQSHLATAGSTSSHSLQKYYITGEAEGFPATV
Outline: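 VM7Luc4E2 cells (endogenous full-length ER-alpha, 4×ERE-luciferase), kept 5 days in phenol red-free, charcoal-stripped FBS medium; 4,000 cells/well. Compounds added with 0.1 nM (final) 17beta-estradiol, 22 hr at 37C; luminescence read with ONE-Glo after 30 min.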

[17] = qHTS assay to identify small molecule agonists of the sonic hedgehog signaling (Shh) pathway - cell viability counter screen (AID 1259366); further: nearly all actives have a fitted effect of over 50% in size
Outline: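 After a 4hr attachment at 37C, NIH/3T3 cells bearing an integrated Gli1-driven luciferase reporter were dosed with compounds. Treatment lasted 24hr, with the final hour including CellTiter-Fluor for a fluorescence viability measurement.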

[18] = qHTS assay to identify small molecule antagonists of the sonic hedgehog signaling (Shh) pathway (AID 1259369; calls by dose curve; further: nearly all actives have a fitted effect of over 45% in size; further: potency means the concentration at half of the fitted maximal effect)
Outline: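 NIH/3T3-derived Gli1-Luc reporter cells plated 4 h, dosed with compound, then stimulated with conditioned medium for 24 h at 37 C. Firefly luciferase luminescence read after 30 min with detection reagent at room temperature.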

[19] = A CellTox Green Cytotoxicity Assay to monitor cytotoxicity in HepG2 cells - 32 hour (AID 1224883); further: nearly all actives have a fitted effect of over 50% in size
Outline: as §1

[20] = qHTS assay to identify small molecule phospholipidosis (PLD) inducers (AID 1259344; active means well fitted curve in the direction sought with a large enough effect; an effect the other way counts as inactive or inconclusive)
Outline: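 HepG2 cells grown on collagen I take up LipidTOX Red while exposed to compound for 24 h; after fixation they are imaged at 20x and pit metrics are extracted.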

Structure (SMILES) | Potency [1] | outcome [2] | outcome [3] | Potency [4] | Potency [5] | outcome [6] | Potency [7] | outcome [8] | outcome [9] | outcome [10] | Potency [11] | outcome [12] | Potency [13] | outcome [14] | Potency [15] | outcome [16] | Potency [17] | Potency [18] | Potency [19] | outcome [20]
C1CCC2=NCCCN2CC1 | inactive | inactive | inactive | inactive | inactive | inactive | inactive | inactive | inactive | inactive | inactive | inactive | inactive | inactive | – | – | – | – | – | –
CCCCOCCOC(=O)COc1cc(Cl)c(Cl)cc1Cl | inactive | inactive | – | inactive | inactive | inactive | inactive | inactive | inactive | inactive | inactive | inactive | inactive | inactive | inactive | inactive | inactive | – | – | –
CCCCN(CCC(=O)OCC)C(C)=O | inactive | inactive | inactive | inactive | inactive | inactive | inactive | inactive | inactive | inactive | inactive | inactive | inactive | inactive | – | – | inactive | inactive | – | –
CCCCCCC1CCC(=O)O1 (configuration not stated) | inactive | inactive | inactive | inactive | inactive | inactive | inactive | inactive | inactive | inactive | inactive | inactive | inactive | inactive | – | – | inactive | inactive | – | –
CO[C@@]1(NC(=O)C(C(=O)O)c2ccc(O)cc2)C(=O)N2C(C(=O)O)=C(CSc3nnnn3C)CO[C@@H]21 (some centres not stated) | – | inactive | inactive | inactive | inactive | inactive | inactive | inactive | inactive | inactive | inactive | inactive | inactive | inactive | – | inactive | inactive | inactive | inactive | inactive
CC(=O)c1ccc2ccccc2c1 | inactive | inactive | – | inactive | inactive | inactive | – | – | inactive | inactive | inactive | inactive | inactive | inactive | – | inactive | – | inactive | – | –
c1ccc(CCc2ccccc2)cc1 | inactive | inactive | – | inactive | inactive | inactive | inactive | – | inactive | inactive | – | inactive | inactive | inactive | – | – | inactive | inactive | – | –
C[C@@H]1C[C@H]2[C@@H]3C[C@H](F)C4=CC(=O)C(Cl)=C[C@]4(C)[C@@]3(F)[C@@H](O)C[C@]2(C)[C@@]1(O)C(=O)CO | inactive | inactive | inactive | inactive | inactive | inactive | – | inactive | inactive | inactive | – | inactive | inactive | inactive | – | inactive | inactive | 18.8 µM (active) | – | inactive
